From ChEMBL document CHEMBL1201862, “PubChem BioAssay data set” (2004) come the findings set out here.

“And” between values parts separate entries of the source, which are not always exact repeats. Identical values can stand only once. Some results are limits rather than exact numbers.

The nature of the experiment: A High Throughput Confirmatory Assay used to Identify Novel Compounds that Inhibit Mycobacterium Tuberculosis in the absence of Glycerol using Purified and Synthesized Compounds (8). It is filed as functional.
In general, IC90 refers to the point of the concentration-response curve where the effect stands at 90%. As for `O=C(c1ccc(CNc2c(N3CCCC3)c(=O)c2=O)cc1)N1CCN(c2ccccc2)CC1`, the IC90 was > 100 µM (active).

On to `CC(C)CCNC(=O)CSc1nc2c(c(=O)[nH]1)CCCCC2`, for which the IC90 was > 100 µM (active).

For `O=C(c1ccc(CNc2c(N3CCCC3)c(=O)c2=O)cc1)N1CCc2ccccc2C1`, the 90% effect concentration (IC90) is > 100 µM (active).

In the case of `CC1CCCN(C(=O)C2CCC(CNc3c(N4CCCCC4)c(=O)c3=O)CC2)C1` (centres undefined), the concentration for an effect of 90% (IC90) was > 100 µM (active).

Regarding `CC1CC(C)CN(C(=O)C2CCC(CNc3c(N4CCCCC4)c(=O)c3=O)CC2)C1` (centres undefined), the concentration for an effect of 90% (IC90) is > 75 µM (active) and > 100 µM (active).

As to `CC1CCCN(C(=O)c2ccc(CNc3c(N4CCCCC4)c(=O)c3=O)cc2)C1` (centres undefined), the 90% effect concentration (IC90) is > 100 µM (active).

With `O=C(c1ccc(CNc2c(N3CCOCC3)c(=O)c2=O)cc1)N1CCN(c2ccccc2)CC1`, the IC90 was > 53.1 µM (active).

In the case of `O=C(c1ccc(CNc2c(N3CCOCC3)c(=O)c2=O)cc1)N1CCC(c2ccccc2)CC1`, the IC90 was > 68.9 µM (active).

Turning to `CC1CC(C)CN(C(=O)c2ccc(CNc3c(N4CCCC4)c(=O)c3=O)cc2)C1` (centres undefined), the IC90 was > 100 µM (active).

Consider `CC1CCN(C(=O)c2ccc(CNc3c(N4CCCC4)c(=O)c3=O)cc2)CC1`, for which the IC90 was > 100 µM (active).

Turning to `CCOC(=O)N1CCC(/N=c2\c(O)c(O)\c2=N/c2cccc(CC)c2)CC1`, the IC90 was > 59.3 µM (active).

Regarding `CC(C)OC(=O)CSc1ncnc2c1cnn2-c1ccccc1`, the IC90 is > 100 µM (active).

Turning to `O=C(C1CCC(CNc2c(N3CCCCC3)c(=O)c2=O)CC1)N1CCCCC1` (centres undefined), the IC90 is > 83.3 µM (active).

For the compound `COc1ccc(N2CCN(C(=O)c3ccc(CNc4c(N5CCOCC5)c(=O)c4=O)cc3)CC2)cc1`, the concentration for an effect of 90% (IC90) was > 100 µM (active).
